Experimental data from PubChem BioAssay AID1159580 (chemical genetic matrix, 2015).
“And” between values parts separate entries of the source, which are not always exact repeats. Identical values can stand only once. The campaign covered roughly 5,500 compounds. About 2,000 (36%) were called active. Another 18% or so got no clear call; they are omitted. No stated cut-off is given here; in the data, active means normalized growth mostly below about 0.91 (no sharp cut-off); inconclusive means no clear call, values can overlap the other calls; inactive means mostly above about 0.92. The list shows a part of the results.

Assay: chemical genetic growth profiling, strain panel (AID 1159580);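 further: tested at 20 µM; growth read once vehicle control cultures reached saturation at 30 °C; 1 = growth at the plate median or of vehicle wells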
Conditions: S. cerevisiae deletion strains, growth OD

Measured: normalized growth

NC(N)=NC(=O)c1nc(Cl)c(N)nc1N
inactive: locus YAL013W, strain DEP1, stronger effect = lower value 0.935 | locus YAL021C, strain ccr4, stronger effect = lower value 0.977 | locus YAL026C, strain drs2, stronger effect = lower value 1.01 | locus YAL030W, strain snc1, stronger effect = lower value 1.01 | locus YAL040C, strain CLN3, stronger effect = lower value 1 | locus YBL061C, strain skt5, stronger effect = lower value 1.04 | locus YBR009C, strain hhf1, stronger effect = lower value 1.01 | locus YBR021W, strain FUR4, stronger effect = lower value 0.86 | locus YBR023C, strain chs3, stronger effect = lower value 1.04 | locus YBR171W, strain sec66, stronger effect = lower value 1.02 | locus YBR229C, strain ROT2, stronger effect = lower value 1 | locus YBR231C, strain swc5, stronger effect = lower value 1.02 | locus YBR279W, strain paf1, stronger effect = lower value 1.01 | locus YCL011C, strain gbp2, stronger effect = lower value 0.998 | locus YCL016C, strain dcc1, stronger effect = lower value 0.997 | locus YCL029C, strain bik1, stronger effect = lower value 1.02 | locus YCL061C, strain MRC1 (second series), stronger effect = lower value 0.995 | locus YCL061C, strain MRC1, stronger effect = lower value 1.03 | locus YCL069W, strain vba3, stronger effect = lower value 1.02 | locus YCR088W, strain abp1, stronger effect = lower value 1.03 | locus YDL005C, strain med2, stronger effect = lower value 1.02 | locus YDL035C, strain GPR1, stronger effect = lower value 0.983 | locus YDL040C, strain nat1, stronger effect = lower value 1.02 | locus YDL074C, strain BRE1, stronger effect = lower value 0.975 | locus YDL101C, strain DUN1, stronger effect = lower value 1.03 | locus YDL185W, strain tfp1, stronger effect = lower value 1.03 | locus YDL192W, strain arf1, stronger effect = lower value 1.02 | locus YDR001C, strain nth1, stronger effect = lower value 1.04 | locus YDR069C, strain doa4, stronger effect = lower value 1.04 | locus YDR101C, strain arx1, stronger effect = lower value 1.01 | locus YDR137W, strain rgp1, stronger effect = lower value 1.02 | locus YDR159W, strain sac3, stronger effect = lower value 1 | locus YDR162C, strain NBP2, stronger effect = lower value 1.02 | locus YDR195W, strain ref2 1.04 | locus YDR297W, strain sur2, stronger effect = lower value 1.02 | locus YDR318W, strain mcm21, stronger effect = lower value 1.02 | locus YDR334W, strain swr1, stronger effect = lower value 1.01 | locus YDR335W, strain msn5, stronger effect = lower value 1.01 | locus YDR388W, stronger effect = lower value 1.01 | locus YDR392W, strain spt3, stronger effect = lower value 0.988 | locus YDR502C, strain sam2, stronger effect = lower value 1.02 | locus YEL003W, strain gim4, stronger effect = lower value 1.02 | locus YEL037C, strain rad23, stronger effect = lower value 1.02 | locus YEL061C, strain CIN8 (second series), stronger effect = lower value 1.03 | locus YEL061C, strain CIN8, stronger effect = lower value 1 | locus YER002W, strain NOP16, stronger effect = lower value 1 | locus YER015W, strain faa2, stronger effect = lower value 1.03 | locus YER016W, strain bim1, stronger effect = lower value 1.02 | locus YER110C, stronger effect = lower value 1.02 | locus YER111C, strain swi4, stronger effect = lower value 1.03 | locus YER155C, strain BEM2 (second series), stronger effect = lower value 1.05 | locus YER155C, strain BEM2, stronger effect = lower value 1.01 | locus YER167W, strain BCK2, stronger effect = lower value 1 | locus YFR010W, strain ubp6, stronger effect = lower value 1.01 | locus YGL078C, strain dbp3, stronger effect = lower value 1.01 | locus YGL086W, strain mad1, stronger effect = lower value 1.01 | locus YGL167C, strain pmr1, stronger effect = lower value 1.04 | locus YGL173C, strain kem1, stronger effect = lower value 1.04 | locus YGL227W, strain vid30, stronger effect = lower value 1.03 | locus YGL240W, strain doc1, stronger effect = lower value 1.05 | locus YGL248W, strain PDE1, stronger effect = lower value 1.01 | locus YGL253W, strain hxk2, stronger effect = lower value 1 | locus YGR135W, strain pre9, stronger effect = lower value 0.987 | locus YGR229C, strain SMI1, stronger effect = lower value 0.994 | locus YGR252W, strain gcn5, stronger effect = lower value 0.896 | locus YHR013C, strain ard1, stronger effect = lower value 0.998 | locus YHR027C, strain rpn1, stronger effect = lower value 1.02 | locus YHR030C, strain SLT2, stronger effect = lower value 1.01 and 1 | locus YHR079C, strain IRE1 (second series), stronger effect = lower value 1.01 | locus YHR079C, strain IRE1, stronger effect = lower value 1 | locus YHR094C, strain hxt1, stronger effect = lower value 1.01 | locus YHR129C, strain ARP1, stronger effect = lower value 1.02 | locus YHR142W, strain chs7, stronger effect = lower value 1.02 | locus YHR200W, strain rpn10, stronger effect = lower value 1.02 | locus YIL066C, strain RNR3, stronger effect = lower value 1.02 | locus YIL073C, strain SPO22, stronger effect = lower value 1 | locus YIL125W, strain kgd1, stronger effect = lower value 1.01 | locus YIR030C, strain dcg1, stronger effect = lower value 1.02 | locus YJL092W, strain hpr5, stronger effect = lower value 1.01 | locus YJL095W, strain BCK1 (second series), stronger effect = lower value 1.03 | locus YJL095W, strain BCK1, stronger effect = lower value 0.962 and 1.01 | locus YJL115W, strain asf1, stronger effect = lower value 1.02 | locus YJL129C, strain trk1, stronger effect = lower value 1.04 | locus YJL134W, strain LCB3, stronger effect = lower value 1 | locus YJL154C, strain vps35, stronger effect = lower value 1.01 | locus YJL164C, strain tpk1, stronger effect = lower value 0.995 | locus YJL166W, strain qcr8, stronger effect = lower value 1.04 | locus YJL168C, strain set2, stronger effect = lower value 1.02 | locus YJL187C, strain SWE1 (second series), stronger effect = lower value 1.01 | locus YJL187C, strain SWE1, stronger effect = lower value 1.02 | locus YJR043C, strain POL32, stronger effect = lower value 1.02 | locus YJR066W, strain TOR1, stronger effect = lower value 0.959 | locus YJR075W, strain HOC1, stronger effect = lower value 1.02
